Source: PubChem BioAssay
Rows were chosen to be rich in hits. Some 4% of all compounds tested hit in one or more screens of this group.
Beta apoptosis = blocks beta cell apoptosis. hit rate 0.8% among 300,000. AID 435005. INS-1E cytokine-induced death, ATP luminescence, 48 h; percent of positive-control rescue, neutral wells zero. protection from apoptosis, % (concentration not given with the values);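 active means Every replicate reaches about 75%, or at least half do and their mean reaches it too, limit read from the data; inconclusive means At least half of replicates reach the limit but their mean does not; inactive means Under half of replicates reach the limit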;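 further: 0% = cytokine-treated negative control wells and 100% = positive control rescue; higher means more ATP so stronger rescue from cytokine killing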
Gli-Sufu antag = antagonists of Gli-Sufu signaling. hit rate 0.74% among 340,000. Sufu-KO-LIGHT fibroblasts, Gli luciferase reporter luminescence. AID 588413. inhibition, % at 5 µM;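 active means inhibition above about 55%, limit read from the data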;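 further: 0% = DMSO-treated cells and 100% = wells with medium but no cells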
Mdm2-MdmX inh = human Mdm2/MdmX binding inhibition | O15151+Q00987 | SaOS-2 split-luciferase Mdm2/MdmX complementation, luminescence | inhibition, % at 8 µM | hit rate 3% among 330,000 | AID 485346;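 active means inhibition of at least 50% at 8 µM in the primary screen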
Shn3 3UTR inh = inhibitors of Schnurri-3 3'UTR reporter in osteoblasts; Clone20 osteoblast Shn3 3'UTR firefly luciferase, 24 h; inhibition, % at 12.5 µM; hit rate 0.52% among 360,000; AID 588674;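 active means mean inhibition of at least 75% with every replicate also reaching 75%; inconclusive means mean inhibition at least 75% but some replicate below; inactive means mean inhibition below 75%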;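 further: 0% = median of neutral control wells and 100% = pilot-screen positive control compound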
CSC inhib = cancer stem cell inhibition | cancer stem cell-like cells viability, luminescence | inhibition, % at 7.5 µM | hit rate 1.1% among 300,000 | AID 2717; in the data active means inhibition above about 75%; inconclusive means no clear call, values can overlap the other calls; tested in HMLE shEcad cells
PAX8 reporter = lowers PAX8-driven luciferase in RMG-I cells; hit rate 1.2% among 360,000; inhibition, % at 12.6 µM; AID 652154; RMG-I TPO-luciferase reporter, SteadyGlo, 24 h;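 active means mean replicate inhibition at least 60% with every replicate also reaching 60%; inconclusive means only one of the two criteria is met; inactive means mean below 60% and not all replicates reaching 60%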;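 further: luciferase light reporting Pax8 driven TPO promoter activity; plate controls were median of neutral control wells for no effect and mitoxantrone controls for full effect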
Mdm2 MdmX conf = confirmation of human Mdm2/MdmX interaction inhibitors. shares compounds with Mdm2-MdmX inh. AID 489028. hit rate 55% among 10,000. Mdm2-MdmX binding, luminescent assay. inhibition, % at 8 µM; in the data active means inhibition above about 40%
FLuc counter = full-length luciferase inhibition in Mdm2/MdmX counter-screen. shares compounds with Mdm2-MdmX inh. SaOS-2 full-length luciferase counterscreen, luminescence. inhibition, % at 8 µM. hit rate 77% among 6,200. AID 504607;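 active means mean inhibition at 8 µM reaching about 37%, which flags the compound as non-specific, limit read from the data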;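 further: p53-null SaOS-2 cells with luciferase driven by a doxycycline-inducible promoter; compound on cells about two nights before reading with doxycycline added after day one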
* hit, by the source's call; ? = inconclusive; · = not tested or not shown.

SMILES | Beta apoptosis | Gli-Sufu antag | Mdm2-MdmX inh | Shn3 3UTR inh | CSC inhib | PAX8 reporter | Mdm2 MdmX conf | others
CCN(CC)S(=O)(=O)c1ccc(N=Nc2cc(C)cc(Br)c2O)cc1 | 3.6 | 1.5 | 23.5 | -13.1 | -3.9 | 14.5 | ·
Clc1ccc(-n2ncc3c(N4CCCCCC4)ncnc32)cc1 | · | · | 91.3* | 65.8 | 59.3 | -6.9 | 87.8* | FLuc counter=97.7*
CNC[C@@H]1OCCCC[C@H](C)Oc2ccc(NS(=O)(=O)c3ccc(OC)cc3)cc2C(=O)N([C@H](C)CO)C[C@@H]1C | · | · | · | · | · | -28.4 | ·
Cc1ccc(S(=O)(=O)NN2C(=O)/C(=C/c3cccn3C)SC2=S)cc1 | -1.2 | · | · | · | -4.1 | · | ·
COc1ccccc1-c1csc2ncnc(Sc3nnnn3C)c12 | -22.8 | 39.8 | 47.2 | 13.2 | -4.0 | 18.4 | ·
CC(=O)O[C@H]1[C@@H](O)[C@H](O)[C@H](Oc2c(O)c(C)c3c4c2[C@@H](C)CC[C@@H]4[C@@H](C)C[C@H]3C=C(C)C)O[C@H]1C | 8.1 | 5.9 | 90.1* | -2.1 | 105.9* | 64.3* | -0.3
Cc1cc(NC(=O)CSc2nnc3c(C)cc4c(C)ccc(C)c4n23)no1 | 9.6 | 12.5 | 66.1* | 20.9 | 56.0 | · | 63.2* | FLuc counter=58.4*
CCOC(=O)C1=C(O)/C(=C/c2cn(CC(=O)NCC3CCCO3)c3ccccc23)SC1=Nc1ccc(C)cc1 (stereo unspecified) | 56.6 | 10.9 | 99.0* | 68.8 | 76.0* | · | 92.2* | FLuc counter=46.6*
COC(=O)c1c(C)oc2ccc(N(C(=O)c3ccncc3)S(=O)(=O)c3ccccc3)cc12 | · | 10.3 | 35.0 | 68.9 | 1.6 | · | ·
COCCNC(=O)C[C@H]1C=C[C@H](NS(=O)(=O)c2ccc(C)cc2)[C@H](CO)O1 | · | · | · | · | · | 16.7 | ·
CCc1nnc(NC(=O)CSc2nnc3c(C)cc4c(C)ccc(C)c4n23)s1 | 3.6 | 1.5 | 60.0* | -4.4 | 63.7 | 33.2 | 65.5* | FLuc counter=58.1*
Cc1cccc(NC(=O)NNC(=O)c2cc(-c3ccccc3Cl)nc3ccccc23)c1 | 0.4 | 4.5 | -4.8 | -11.3 | 22.0 | · | ·
CCC(=O)Nc1ccc2c(c1)C(=O)N(C)[C@@H]1CC[C@@H](CC(=O)N3CCCCC3)O[C@H]1CO2 | · | · | · | · | · | 0.9 | ·
N#Cc1cccc(-c2ccc([C@H]3[C@@H](CO)N4CCCCN(C(=O)Nc5ccccc5)C[C@@H]34)cc2)c1 | · | · | · | · | · | -15.0 | ·
N/C(=N\OC(=O)c1ccc(Cl)c([N+](=O)[O-])c1)c1ccccn1 | -1.0 | -15.2 | 67.2* | -51.8 | 20.1 | 12.1 | 45.8* | FLuc counter=91.0*
O=C(C#Cc1ccccc1)c1ccco1 | 99.8* | -6.6 | 97.9* | 95.2* | 59.2 | 123.7* | 67.5* | FLuc counter=51.5*
CN1CCN(Cc2c(O)ccc3cc(Br)ccc23)CC1 | 3.2 | 6.7 | 50.6* | · | -36.2 | 17.0 | 8.3
COc1ccc(C)cc1NC(=O)C(Sc1nnc(Nc2cc(C)ccc2OC)s1)c1ccccc1 (stereo unspecified) | 0.9 | 9.6 | 42.6 | -12.7 | 8.6 | 22.1 | ·
CSc1nc(Sc2ccccc2Cl)c2ccccc2n1 | -8.8 | -4.1 | 52.5* | 6.5 | · | · | 46.4* | FLuc counter=55.2*
CO[C@H]1CN(C)C(=O)c2ccc(NC(=O)c3nc4ccccc4s3)cc2OC[C@@H](C)N(Cc2cncnc2)C[C@@H]1C | · | · | · | · | · | -12.9 | ·
COc1cc(C#Cc2c(-c3cncn3C)n(C)c3ccc(-c4cnc(OC)nc4)cc23)cc(OC)c1 | 24.8 | 0.7 | 66.4* | 59.9 | ? | 39.6 | 38.8 | FLuc counter=63.4*
O=C(/C=C/c1ccco1)NC(=S)Nc1ccc(O)c(-c2nc3ccccc3s2)c1 | 40.0 | -0.5 | 76.9* | 48.8 | · | -14.8 | 31.9 | FLuc counter=71.7*
CC[C@H]1CN2CCc3cc(OC)c(OC)cc3C2C[C@@H]1C[C@H]1NCCc2cc(OC)c(OC)cc21 (stereo partly specified) | · | 64.7* | 97.5* | 97.0* | · | 110.8* | 99.4* | FLuc counter=51.2*
COc1ccc(/C=C\C(=O)O[C@@H]2C(O)C(O[C@@H]3OC(C)[C@H](O[C@@H]4OCC(O[C@H]5O[C@H](CO)[C@@H](O)C(O)C5O)C(O)C4O)C(O)C3O)[C@H](OC(=O)[C@]34CCC(C)(C)C[C@@H]3C3=CCC5[C@@]6(C)CC(O)C(O[C@@H]7OC(CO)C(O)[C@H](O)[C@H]7O)[C@@](C)(C(=O)O)C6CC[C@@]5(C)[C@]3(CO)CC4)O[C@H]2C)cc1 (stereo partly specified) | 36.7 | 33.4 | 78.7* | -1.1 | 64.6 | · | 58.6* | FLuc counter=17.2
Cc1cc(C(=O)COC(=O)c2ccco2)c(C)n1Cc1ccco1 | -2.7 | -20.7 | 63.5* | -21.8 | -12.7 | -131.2 | 82.0* | FLuc counter=98.2*
SMILES | Beta apoptosis | Gli-Sufu antag | Mdm2-MdmX inh | Shn3 3UTR inh | CSC inhib | PAX8 reporter | Mdm2 MdmX conf | others
COc1ccc(-c2nn(-c3ccccc3)cc2C(=O)NC(=S)Nc2cc(Cl)ccc2Cl)cc1 | 1.6 | 2.0 | 73.7* | 24.4 | -4.2 | 9.2 | 43.5* | FLuc counter=51.0*
CC=Cc1ccc2n(c1=O)C[C@@H]1[C@@H](CO)[C@H](C(=O)N[C@H](C)c3ccccc3)[C@H]2N1Cc1ccccc1 (mixture of isomers) | · | · | · | · | · | -17.7 | ·
CCCNS(=O)(=O)c1cccc(C(=O)OCc2cc(=O)oc3cc(OC)ccc23)c1 | 21.3 | 15.8 | 69.7* | -8.8 | 22.2 | 11.7 | 56.2* | FLuc counter=66.0*
CNC(=O)COC(=O)c1ccccc1C(=O)c1ccc(Cl)c([N+](=O)[O-])c1 | · | 3.6 | · | 38.6 | · | 30.7 | ·
N#CC1=C(N)NC(SCc2ccccc2)=C(C#N)C12CCCCC2 | -4.5 | 3.6 | 64.5* | 7.3 | 58.6 | 41.8 | 60.5* | FLuc counter=72.5*
CCOc1ccc(C(NC(=O)CC)c2c(O)ccc3ccccc23)cc1 (stereo unspecified) | -4.7 | -3.6 | 30.1 | -7.6 | 47.1 | 22.6 | ·
CS(=O)(=O)c1ccc2nc(NC(=O)Nc3cccc(Cl)c3)sc2c1 | 50.9 | · | 91.7* | -2.8 | 63.0 | · | 64.2* | FLuc counter=76.8*
CCN1C(N(C)CCc2c[nH]c3ccccc23)=N[C@@H](c2cccc(C(F)(F)F)c2)C(C(=O)OC)=C1C | 7.3 | 13.6 | 87.9* | 2.2 | 67.0 | · | 40.7* | FLuc counter=43.6*
O=C(N/N=C/c1cccc([N+](=O)[O-])c1)c1cccs1 | 0.7 | -16.1 | -2.3 | -47.7 | -10.2 | -117.1 | ·
C[C@@H]1CN([C@@H](C)CO)C(=O)c2cc(NC(=O)Nc3cccc4ccccc34)ccc2O[C@H]1CN(C)C(=O)Nc1ccccc1 | · | · | · | · | · | 20.4 | ·
O=C(C[C@@H]1CC[C@@H]2[C@H](COC[C@H](O)CN2C(=O)c2cccnc2)O1)NCc1ccc(Cl)cc1 | · | · | · | · | · | -33.6 | ·
Cc1noc(C)c1NC(=O)Nc1ccc2c(c1)C(=O)N([C@@H](C)CO)C[C@@H](C)[C@H](CN(C)Cc1ccncc1)OCCCC[C@H](C)O2 | · | · | · | · | · | -3.4 | ·
COc1ccc(NC(=O)Nc2ccc3c(c2)C(=O)N([C@H](C)CO)C[C@H](C)[C@@H](CN(C)S(=O)(=O)c2ccccc2)OCCCC[C@H](C)O3)cc1 | · | · | · | · | · | -34.1 | ·
Cc1ccccc1-c1ccc2c(c1)O[C@H](CN(C)C(=O)Nc1ccc(F)cc1)[C@@H](C)CN([C@H](C)CO)S2(=O)=O | · | · | · | · | · | 19.8 | ·
COc1cc(NC(=O)c2ccccc2)ccc1NC(=O)c1cc2ccccc2o1 | 12.0 | -8.6 | 44.3 | 46.1 | 4.6 | -9.1 | ·
O=c1cnnc(N/N=C/c2ccccn2)[nH]1 | 105.9* | 74.4* | 82.3* | 95.7* | 120.0* | 54.4 | 88.2* | FLuc counter=52.6*
